Assay [1] deals with human Peroxisome Proliferator-activated Receptor alpha (PPARa), PPARA (gene 5465) (UniProt Q07869). Kind of assay: ATG_PPARa_TRANS: Attagene TRANS-FACTORIAL HepG2 Assay for human Peroxisome Proliferator-activated Receptor alpha (PPARa) (AID 2283001).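 For AC50: potency for gain of reporter signal over DMSO so agonist or activator.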 Summed up: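 Reporter transcripts quantified by RT-PCR plus capillary electrophoresis after 24 h treatment, fitted upward relative to DMSO. Cells: human HepG2 transiently carrying multiple GAL4-UAS reporter units driven by NR-Gal4 chimeras.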

Read-out in assay [2]: Intercellular Adhesion Molecule 1 (ICAM1), ICAM1 (gene 3383)
The assay is described as follows: BSK_3C_ICAM1: BioMAP Diversity Plus: 3C Assay for Intercellular Adhesion Molecule 1 (ICAM1) Biomarker Activity (AID 2283003; active = hit-call score of the fitted dose curve at least 0.9, where 1 is the maximum; inactive = score below 0.9). The conditions noted are these: primary human endothelial cells (HUVEC); actives raise or lower the signal. Summed up:
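Chemicals are dosed onto primary human umbilical vein endothelium (3C system). After 24 h, ICAM-1 is measured by ELISA, and responses are fitted bidirectionally relative to DMSO.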

Assay [3] in a line: BSK_3C_Proliferation: Cell Proliferation Assessment in the BioMAP Diversity Plus: 3C Assay (AID 2283006; active = hit-call score of the fitted dose curve at least 0.9, where 1 is the maximum; inactive = score below 0.9;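 note: potency may reflect either rise or fall in cell number versus DMSO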). The conditions noted are these: primary human endothelial cells (HUVEC). Summed up:
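Cells (human umbilical vein endothelial, sub-confluent) receive test chemical; after 48 h they are fixed in 10% trichloroacetic acid, stained with 0.1% SRB and read at 560 nm. Activity is referenced to DMSO, fitting increases and decreases.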

Assay [4] concerns the target Peroxisome proliferator-activated receptor gamma (Homo sapiens) (UniProt P37231). Kind of assay: ATG_PPARg_TRANS: Attagene TRANS-FACTORIAL HepG2 Assay for human Peroxisome Proliferator-activated Receptor-gamma (PPARg) (AID 2283007). The gist of the method: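 Multiplexed reporter transcription units in HepG2, 24 h dosing, reporter transcripts quantified by fluorescent RT-PCR and capillary electrophoresis. Increase over DMSO scored.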

Assay [5] addresses Nuclear receptor subfamily 1 group I member 2 (Homo sapiens) (UniProt O75469). The assay is described as follows: ATG_PXR_TRANS: Attagene TRANS-FACTORIAL HepG2 Assay for human Pregnane X Receptor (PXR) (AID 2283008). Summed up:
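Transient HepG2 transfectants carrying multiplexed reporter transcription units; PXR activity read through a Gal4 chimera. 24 h exposure. RT-PCR/CE fluorescence; upward curve fit referenced to DMSO.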

Assay [6] has as its target human Retinoid X Receptor beta (RXRb), RXRB (gene 6257) (UniProt P28702). The assay is described as follows: ATG_RXRb_TRANS: Attagene TRANS-FACTORIAL HepG2 Assay for human Retinoid X Receptor beta (RXRb) (AID 2283013). Summed up:
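Chimeric receptor-Gal4 activity was assessed in transiently transfected human HepG2 cells after 24 h exposure. Transcripts from GAL4-UAS reporters were quantified by fluorescent RT-PCR and capillary electrophoresis, with DMSO as negative control and baseline.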

Read-out in assay [7]: E-selectin (Homo sapiens) (UniProt P16581)
Kind of assay: BSK_3C_Eselectin: BioMAP Diversity Plus: 3C Assay for Eselectin Biomarker Activity (AID 2283015; active = hit-call score of the fitted dose curve at least 0.9, where 1 is the maximum; inactive = score below 0.9;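 for outcome: cell surface E-selectin protein quantified by ELISA 24 h after dosing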). The conditions noted are these: primary human endothelial cells (HUVEC); actives raise or lower the signal. The gist of the method:
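ELISA read-out of E-selectin on endothelial monolayers after 24 h chemical treatment. Human umbilical vein primary cells served as the system, with DMSO defining baseline activity for bidirectional fitting.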

Read-out in assay [8]: Interleukin-1 alpha (IL1a), IL1A (gene 3552)
The assay is described as follows: BSK_BE3C_IL1a: BioMAP Diversity Plus: BE3C Assay for Interleukin-1 alpha (IL1a) Biomarker Activity (AID 2283016; active = hit-call score of the fitted dose curve at least 0.9, where 1 is the maximum; inactive = score below 0.9). The settings on record: primary human bronchial epithelial cells; actives raise or lower the signal. Summed up: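 Signal from IL-1a ELISA, taken 24 h after chemical dosing of human bronchial epithelial cells, is compared with DMSO as baseline using bidirectional curve fitting.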

Read-out in assay [9]: Monocyte Chemoattractant Protein-1 (MCP1), CCL2 (gene 6347)
The assay is described as follows: BSK_3C_MCP1: BioMAP Diversity Plus: 3C Assay for Monocyte Chemoattractant Protein-1 (MCP1) Biomarker Activity (AID 2283017; active = hit-call score of the fitted dose curve at least 0.9, where 1 is the maximum; inactive = score below 0.9). The settings on record: primary human endothelial cells (HUVEC); actives raise or lower the signal. The gist of the method: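 ELISA read-out of MCP-1 from human umbilical vein endothelial cell cultures harvested 24 h post-dosing. Gain or loss of signal was fitted relative to DMSO.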

Read-out in assay [10]: Monocyte Chemoattractant Protein-1 (MCP1), CCL2 (gene 6347)
The assay is described as follows: BSK_4H_MCP1: BioMAP Diversity Plus: 4H Assay for Monocyte Chemoattractant Protein-1 (MCP1) Biomarker Activity (AID 2283018; active = hit-call score of the fitted dose curve at least 0.9, where 1 is the maximum; inactive = score below 0.9). The settings on record: primary human endothelial cells (HUVEC); actives raise or lower the signal. The gist of the method:
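Endothelial cells from umbilical vein were treated with test chemical, then after 24 h MCP-1 levels were quantified by ELISA; endpoint values came from bidirectional fitting with DMSO as baseline of activity.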

Read-out in assay [11]: Human Leukocyte Antigen - DR isotype (HLADR), HLA-DRA (gene 3122)
Kind of assay: BSK_3C_HLADR: BioMAP Diversity Plus: 3C Assay for Human Leukocyte Antigen - DR isotype (HLADR) Biomarker Activity (AID 2283019; active = hit-call score of the fitted dose curve at least 0.9, where 1 is the maximum; inactive = score below 0.9;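 for outcome: ELISA of cell-surface HLA-DR on HUVEC 24 h after dosing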). The settings on record: primary human endothelial cells (HUVEC); actives raise or lower the signal. The gist of the method:
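ELISA readout of surface HLA-DR on human umbilical vein endothelium, taken 24 h after chemical treatment. Gain- and loss-of-signal were both fitted relative to DMSO.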

Read-out in assay [12]: Interleukin-8 (IL8), CXCL8 (gene 3576)
Kind of assay: BSK_3C_IL8: BioMAP Diversity Plus: 3C Assay for Interleukin-8 (IL8) Biomarker Activity (AID 2283020; active = hit-call score of the fitted dose curve at least 0.9, where 1 is the maximum; inactive = score below 0.9). The conditions noted are these: primary human endothelial cells (HUVEC); actives raise or lower the signal. The gist of the method: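 Endothelial primary cells of human umbilical vein origin are dosed with chemical; after 24 h the IL-8 biomarker is measured by ELISA, and concentration–response is fitted in both directions versus DMSO.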

Read-out in assay [13]: Monokine induced gamma interferon (MIG), CXCL9 (gene 4283)
The assay is described as follows: BSK_3C_MIG: BioMAP Diversity Plus: 3C Assay for Monokine induced gamma interferon (MIG) Biomarker Activity (AID 2283021; active = hit-call score of the fitted dose curve at least 0.9, where 1 is the maximum; inactive = score below 0.9;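 for AC50: MIG protein level measured by immunoassay in the treated endothelial cultures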). The settings on record: primary human endothelial cells (HUVEC); actives raise or lower the signal. The gist of the method:
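Endothelial primary cells (human umbilical vein) are dosed with test chemical in the 3C system. MIG levels are measured by ELISA at 24 h and fitted in both directions relative to DMSO.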

In assay [14] the target is human Retinoic Acid Receptor beta (RARb), RARB (gene 5915) (UniProt P10826). Kind of assay: ATG_RARb_TRANS: Attagene TRANS-FACTORIAL HepG2 Assay for human Retinoic Acid Receptor beta (AID 2283004). The gist of the method:
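Transient transfection of HepG2 with multiple reporter units → chemical dosing, 24 h → total RNA isolation → RT with oligo(dT) → reporter-specific PCR, 6-FAM primer extension, HpaI digest → capillary electrophoresis. Positive direction vs DMSO control.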

Assay [15] concerns the target Retinoic acid receptor alpha (Homo sapiens) (UniProt P10276). The assay is described as follows: ATG_RARa_TRANS: Attagene TRANS-FACTORIAL HepG2 Assay for human Retinoic Acid Receptor alpha (RARa) (AID 2283005). Summed up:
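Reporter transcripts, measured by RT-PCR with fluorescent labeling and capillary electrophoresis after 24 h dosing, reflect activity of an exogenous human RARa–GAL4 fusion in transiently transfected HepG2. Fitted for increase relative to DMSO.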

Assay [16] addresses human Retinoic Acid Receptor gamma (RARg), RARG (gene 5916) (UniProt P13631). The assay is described as follows: ATG_RARg_TRANS: Attagene TRANS-FACTORIAL HepG2 Assay for human Retinoic Acid Receptor gamma (RARg) (AID 2283009). Summed up: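 TRANS format measured activity of exogenous NR-GAL4 fusion (RARg) in transfected HepG2 liver cells after 24 h dosing. Induced reporter RNA was detected by RT-PCR/capillary electrophoresis fluorescence, analysed in the positive direction against DMSO.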

Assay [17] addresses Retinoic acid receptor RXR-alpha (Homo sapiens) (UniProt P19793). Kind of assay: ATG_RXRa_TRANS: Attagene TRANS-FACTORIAL HepG2 Assay for human Retinoid X Receptor alpha (RXRa) (AID 2283012). The gist of the method:
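Measures exogenous chimeric NR-GAL4 activity in transfected HepG2 liver cells after 24 h of dosing. Induced reporter mRNA was detected by RT-PCR with capillary electrophoresis, and gain of signal was analysed against DMSO.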

Assay [18] concerns the target human Thyroid Receptor alpha (THRa1), THRA (gene 7067) (UniProt P10827). Kind of assay: ATG_THRa1_TRANS: Attagene TRANS-FACTORIAL HepG2 Assay for human Thyroid Receptor alpha (THRa1) (AID 2283014). The gist of the method: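 Reporter transcript induction, read by capillary electrophoresis of 6-FAM-labelled RT-PCR products, reflects activity of a transfected THRa1-Gal4 fusion in HepG2 liver cells. Cells were dosed for 24 h; activity was fitted in the positive direction against DMSO.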

In assay [19] the target is human Peroxisome Proliferator-activated Receptor delta (PPARd), PPARD (gene 5467) (UniProt Q03181). Kind of assay: ATG_PPARd_TRANS: Attagene TRANS-FACTORIAL HepG2 Assay for human Peroxisome Proliferator-activated Receptor delta (PPARd) (AID 2283002). The gist of the method:
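Read-out is induced reporter mRNA, quantified by RT-PCR with fluorescent labelling and capillary electrophoresis after 24 h dosing. Cells are HepG2 transiently carrying multiple GAL4-UAS reporter units driven by exogenous NR-GAL4 chimeras; DMSO serves as baseline.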

The target in assay [20] is human RAR-related Orphan Receptor beta (RORb), RORB (gene 6096) (UniProt Q92753). Kind of assay: ATG_RORb_TRANS: Attagene TRANS-FACTORIAL HepG2 Assay for human RAR-related Orphan Receptor beta (RORb) (AID 2283010). Summed up: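 Transfect HepG2 with multiple GAL4-UAS reporter transcription units; dose chemicals for 24 h; isolate RNA, reverse-transcribe and PCR-amplify reporter sequences; label, digest and resolve fragments by capillary electrophoresis; fit increases relative to DMSO.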

SMILES strings stand for the structures. “And” between values parts separate entries of the source, which are not always exact repeats. Equal values may be shown once. Inconclusive results are not listed. A structure can be active in one record and inactive in another. The source made the active and inactive calls. Rule for the calls, unless noted: active = hit-call score of the fitted dose curve at least 0.9, where 1 is the maximum; inconclusive = response in the unintended direction; inactive = score below 0.9.

Sequence of Nuclear receptor subfamily 1 group I member 2 (Homo sapiens) (O75469 whole entry, looked up, the tested form may be a part): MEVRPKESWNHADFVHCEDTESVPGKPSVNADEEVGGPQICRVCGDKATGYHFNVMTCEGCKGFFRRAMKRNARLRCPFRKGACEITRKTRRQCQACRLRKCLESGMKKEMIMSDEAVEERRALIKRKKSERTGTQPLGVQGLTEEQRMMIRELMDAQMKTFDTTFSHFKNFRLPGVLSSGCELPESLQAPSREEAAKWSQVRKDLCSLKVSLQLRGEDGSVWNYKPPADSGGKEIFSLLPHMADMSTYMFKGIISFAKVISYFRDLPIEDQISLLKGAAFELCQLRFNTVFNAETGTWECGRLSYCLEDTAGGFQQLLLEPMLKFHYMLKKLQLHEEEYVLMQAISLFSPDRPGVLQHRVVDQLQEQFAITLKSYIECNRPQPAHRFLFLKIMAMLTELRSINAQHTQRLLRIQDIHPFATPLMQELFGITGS
Sequence of Retinoic acid receptor alpha (Homo sapiens) (P10276 whole entry, looked up, the tested form may be a part): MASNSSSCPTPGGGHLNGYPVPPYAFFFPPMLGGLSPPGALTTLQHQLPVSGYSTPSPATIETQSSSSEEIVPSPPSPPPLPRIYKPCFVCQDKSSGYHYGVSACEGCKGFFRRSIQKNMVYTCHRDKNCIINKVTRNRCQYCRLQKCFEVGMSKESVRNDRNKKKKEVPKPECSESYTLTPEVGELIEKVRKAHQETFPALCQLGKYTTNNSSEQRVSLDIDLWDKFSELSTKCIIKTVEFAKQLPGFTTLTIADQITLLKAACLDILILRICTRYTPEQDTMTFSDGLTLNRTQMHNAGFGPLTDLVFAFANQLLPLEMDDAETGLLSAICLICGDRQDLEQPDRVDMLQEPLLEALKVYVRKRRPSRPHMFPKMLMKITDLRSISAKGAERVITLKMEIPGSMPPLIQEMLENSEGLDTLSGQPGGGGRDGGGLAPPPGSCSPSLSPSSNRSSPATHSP
Sequence of Peroxisome proliferator-activated receptor gamma (Homo sapiens) (P37231 whole entry, looked up): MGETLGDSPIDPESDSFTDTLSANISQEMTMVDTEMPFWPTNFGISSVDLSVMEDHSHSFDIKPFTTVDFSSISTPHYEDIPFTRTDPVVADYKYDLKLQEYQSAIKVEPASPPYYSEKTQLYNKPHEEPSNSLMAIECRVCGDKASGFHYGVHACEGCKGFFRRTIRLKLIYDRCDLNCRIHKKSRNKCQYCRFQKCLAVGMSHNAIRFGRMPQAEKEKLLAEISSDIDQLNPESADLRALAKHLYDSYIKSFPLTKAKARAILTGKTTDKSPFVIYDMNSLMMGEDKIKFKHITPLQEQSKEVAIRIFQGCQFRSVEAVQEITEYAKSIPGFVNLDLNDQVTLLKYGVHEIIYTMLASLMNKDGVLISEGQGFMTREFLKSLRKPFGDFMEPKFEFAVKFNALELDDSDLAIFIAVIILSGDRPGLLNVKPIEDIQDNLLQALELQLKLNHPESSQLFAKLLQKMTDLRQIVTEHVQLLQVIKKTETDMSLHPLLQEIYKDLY
Sequence of human Thyroid Receptor alpha (THRa1), THRA (gene 7067) (P10827 whole entry, looked up, the tested form may be a part): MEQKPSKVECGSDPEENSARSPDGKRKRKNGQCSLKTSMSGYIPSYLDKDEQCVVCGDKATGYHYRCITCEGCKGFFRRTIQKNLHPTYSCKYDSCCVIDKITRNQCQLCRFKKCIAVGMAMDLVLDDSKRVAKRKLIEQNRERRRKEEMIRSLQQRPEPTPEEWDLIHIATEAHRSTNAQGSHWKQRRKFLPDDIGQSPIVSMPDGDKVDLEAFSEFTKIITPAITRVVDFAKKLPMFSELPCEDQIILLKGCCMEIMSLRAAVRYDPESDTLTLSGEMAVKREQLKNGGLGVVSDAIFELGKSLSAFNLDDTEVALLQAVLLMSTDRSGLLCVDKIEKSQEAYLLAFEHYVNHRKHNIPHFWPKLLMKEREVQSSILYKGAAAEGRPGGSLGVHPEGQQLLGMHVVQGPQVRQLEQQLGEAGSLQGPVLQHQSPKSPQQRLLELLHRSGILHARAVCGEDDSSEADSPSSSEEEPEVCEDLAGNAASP
Sequence of human Retinoic Acid Receptor beta (RARb), RARB (gene 5915) (P10826 whole entry, looked up): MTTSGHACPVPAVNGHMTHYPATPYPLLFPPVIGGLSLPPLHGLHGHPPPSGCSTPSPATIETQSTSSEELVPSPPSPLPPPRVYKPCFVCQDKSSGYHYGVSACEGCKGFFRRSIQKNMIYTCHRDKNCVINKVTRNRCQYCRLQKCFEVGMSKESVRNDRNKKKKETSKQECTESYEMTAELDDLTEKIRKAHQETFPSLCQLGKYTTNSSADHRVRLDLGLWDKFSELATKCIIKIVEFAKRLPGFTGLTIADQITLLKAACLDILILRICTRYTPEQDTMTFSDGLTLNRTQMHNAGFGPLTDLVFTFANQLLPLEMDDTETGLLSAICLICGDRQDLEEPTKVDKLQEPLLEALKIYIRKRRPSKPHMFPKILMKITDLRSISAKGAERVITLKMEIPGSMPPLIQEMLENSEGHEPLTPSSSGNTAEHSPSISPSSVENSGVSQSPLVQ
Sequence of human Peroxisome Proliferator-activated Receptor alpha (PPARa), PPARA (gene 5465) (Q07869 whole entry, looked up, the tested form may be a part): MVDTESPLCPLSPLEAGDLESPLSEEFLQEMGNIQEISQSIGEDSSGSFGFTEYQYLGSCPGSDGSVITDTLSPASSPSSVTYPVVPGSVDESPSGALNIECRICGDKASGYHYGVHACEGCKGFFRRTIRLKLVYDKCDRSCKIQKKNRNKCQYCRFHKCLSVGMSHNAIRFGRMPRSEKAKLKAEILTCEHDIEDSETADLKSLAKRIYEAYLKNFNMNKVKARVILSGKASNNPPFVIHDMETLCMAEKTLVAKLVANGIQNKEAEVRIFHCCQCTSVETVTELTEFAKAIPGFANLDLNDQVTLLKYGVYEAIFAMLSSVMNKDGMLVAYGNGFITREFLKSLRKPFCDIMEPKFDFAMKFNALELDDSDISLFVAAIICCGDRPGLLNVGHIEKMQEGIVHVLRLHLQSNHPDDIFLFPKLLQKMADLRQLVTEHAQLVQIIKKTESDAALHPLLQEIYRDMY
Sequence of E-selectin (Homo sapiens) (P16581 whole entry, looked up): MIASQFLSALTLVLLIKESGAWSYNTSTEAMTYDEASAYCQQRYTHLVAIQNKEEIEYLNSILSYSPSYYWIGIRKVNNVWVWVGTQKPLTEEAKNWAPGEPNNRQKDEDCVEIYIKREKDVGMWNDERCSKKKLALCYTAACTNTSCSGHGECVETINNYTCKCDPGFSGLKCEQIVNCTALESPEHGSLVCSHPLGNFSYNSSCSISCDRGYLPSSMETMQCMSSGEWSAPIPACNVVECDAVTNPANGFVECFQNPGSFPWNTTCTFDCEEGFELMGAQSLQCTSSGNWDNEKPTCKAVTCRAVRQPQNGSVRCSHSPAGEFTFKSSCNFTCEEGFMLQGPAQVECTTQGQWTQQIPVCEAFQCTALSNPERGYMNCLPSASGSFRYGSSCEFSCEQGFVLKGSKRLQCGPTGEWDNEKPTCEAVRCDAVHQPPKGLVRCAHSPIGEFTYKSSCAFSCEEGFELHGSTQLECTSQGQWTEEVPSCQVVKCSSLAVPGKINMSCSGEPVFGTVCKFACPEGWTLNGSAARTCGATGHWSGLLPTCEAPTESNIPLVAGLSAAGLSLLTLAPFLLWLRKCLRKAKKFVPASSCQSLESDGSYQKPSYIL
Sequence of Retinoic acid receptor RXR-alpha (Homo sapiens) (P19793 whole entry, looked up, the tested form may be a part): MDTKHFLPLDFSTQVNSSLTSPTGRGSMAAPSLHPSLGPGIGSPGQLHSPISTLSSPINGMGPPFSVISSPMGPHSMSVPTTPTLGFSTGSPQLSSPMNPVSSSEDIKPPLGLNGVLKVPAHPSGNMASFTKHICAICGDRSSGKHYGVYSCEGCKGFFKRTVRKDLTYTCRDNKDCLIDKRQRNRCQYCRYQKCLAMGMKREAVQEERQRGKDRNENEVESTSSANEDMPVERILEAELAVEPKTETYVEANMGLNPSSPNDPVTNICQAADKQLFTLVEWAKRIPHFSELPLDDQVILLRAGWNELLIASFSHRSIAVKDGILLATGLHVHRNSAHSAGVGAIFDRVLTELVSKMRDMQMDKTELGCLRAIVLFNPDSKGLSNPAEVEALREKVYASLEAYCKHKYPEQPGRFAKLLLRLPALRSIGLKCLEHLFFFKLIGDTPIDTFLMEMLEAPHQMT
Sequence of human Retinoic Acid Receptor gamma (RARg), RARG (gene 5916) (P13631 whole entry, looked up, the tested form may be a part): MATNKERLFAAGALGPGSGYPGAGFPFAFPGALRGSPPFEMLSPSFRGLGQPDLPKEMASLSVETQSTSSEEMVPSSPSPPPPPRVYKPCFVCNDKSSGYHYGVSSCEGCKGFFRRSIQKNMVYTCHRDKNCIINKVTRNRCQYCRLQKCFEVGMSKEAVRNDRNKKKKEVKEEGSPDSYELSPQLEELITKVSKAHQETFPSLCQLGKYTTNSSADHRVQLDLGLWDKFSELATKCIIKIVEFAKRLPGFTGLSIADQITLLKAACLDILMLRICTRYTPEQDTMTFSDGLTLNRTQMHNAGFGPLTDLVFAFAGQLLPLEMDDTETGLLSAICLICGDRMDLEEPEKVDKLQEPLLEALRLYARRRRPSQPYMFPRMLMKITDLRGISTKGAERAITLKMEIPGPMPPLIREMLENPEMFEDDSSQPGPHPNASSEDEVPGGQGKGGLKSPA
Sequence of human Peroxisome Proliferator-activated Receptor delta (PPARd), PPARD (gene 5467) (Q03181 whole entry, looked up, the tested form may be a part): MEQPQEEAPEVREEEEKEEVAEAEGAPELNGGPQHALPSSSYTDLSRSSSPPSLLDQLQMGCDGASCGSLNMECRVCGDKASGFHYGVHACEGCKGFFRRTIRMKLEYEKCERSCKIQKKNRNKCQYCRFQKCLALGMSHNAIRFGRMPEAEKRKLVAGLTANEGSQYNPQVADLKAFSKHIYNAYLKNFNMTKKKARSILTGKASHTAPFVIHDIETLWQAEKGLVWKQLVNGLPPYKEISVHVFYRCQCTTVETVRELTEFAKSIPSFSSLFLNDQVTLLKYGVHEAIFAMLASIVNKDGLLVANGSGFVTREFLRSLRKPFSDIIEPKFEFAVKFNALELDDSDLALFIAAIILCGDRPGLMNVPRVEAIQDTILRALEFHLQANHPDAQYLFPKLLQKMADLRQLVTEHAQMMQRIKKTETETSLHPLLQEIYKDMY

Take `CCCCCCCCn1sccc1=O`: the molecule was called inactive in [1]. In addition, the AC50 was 11.7 µM (active) in assay [2]; 0.796 µM (active) in assay [3]; 9.45 µM (active) in assay [4]; 10.7 µM (active) in assay [5]; 15.4 µM (active) in [6]; 12.6 µM (active) in assay [7]. In addition, the AC50 in [8] was 8.59 µM (active); in [9] it was 9.73 µM (active); in assay [10], 8.07 µM (active); in [11], 5.11 µM (active); in assay [12], 12.4 µM (active); in assay [13], 11.6 µM (active).
For the molecule `Cc1cccc(N)c1N`, the molecule was classed as inactive in assay [1], in assay [2], in assay [14], in assay [15], in assay [4] and in [5]. The molecule was classed as inactive in [16], in assay [17], in [18], in assay [8], in assay [9] and in [10]. The outcome in [12] and in [13] was inactive. Further, the AC50 in assay [6] was 46.1 µM (active); in assay [7], 30.3 µM (active); in [11], 25.9 µM (active).
With `CCNS(=O)(=O)C(F)(F)C(F)(F)C(F)(F)C(F)(F)C(F)(F)C(F)(F)C(F)(F)C(F)(F)F`, the AC50 in [1] is 63.9 µM (active) and 56.2 µM (active); in assay [4], 96.5 µM (active) and 120 µM (active) and 51.2 µM (active); in assay [5] it was 12.7 µM (active) and 9.73 µM (active); in assay [8] it was 44.5 µM (active) and 21.9 µM (active); in assay [9] it was 51.4 µM (active); in [10] it was 30 µM (active). For the same molecule, the AC50 in assay [11] is 14.6 µM (active) and 6.07 µM (active); in assay [12] it was 26 µM (active). The call in assay [1], in assay [19], in [2], in assay [14], in [15] and in assay [5] was inactive. Besides, the result in assay [16], in [20], in assay [17], in assay [6], in [18] and in assay [7] was inactive. In addition, the result in assay [8], in assay [9], in assay [10], in assay [11], in assay [12] and in assay [13] was inactive.

As usually defined, the AC50 is the midpoint of the concentration-response curve, whichever way the signal moves.

These data come from PubChem BioAssay (EPA / NIEHS).
